The experiment has as its target Platelet-activating factor acetylhydrolase (Mus musculus) (UniProt Q60963). The experiment can be described thus: mouse pPAFAH inhibitors, late-stage follow-up, orthogonal assay, biochemical, gel-based competitive ABPP, fluorescence (AID 588474). The conditions noted are these: recombinant mouse pPAFAH, FP-Rh fluorescence, at 5 µM, stronger effect = higher value.

The values below come from PubChem BioAssay AID588474 (The Scripps Research Institute Molecular Screening Center, 2011).

A number with no mark means an inactive call. Activity calls are given as the source filed them.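 The calls were made as follows: active = inhibition of at least 75% in the gel-based probe competition assay; inactive = inhibition below 75%.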

Sequence of Platelet-activating factor acetylhydrolase (Mus musculus) (Q60963 whole entry, looked up): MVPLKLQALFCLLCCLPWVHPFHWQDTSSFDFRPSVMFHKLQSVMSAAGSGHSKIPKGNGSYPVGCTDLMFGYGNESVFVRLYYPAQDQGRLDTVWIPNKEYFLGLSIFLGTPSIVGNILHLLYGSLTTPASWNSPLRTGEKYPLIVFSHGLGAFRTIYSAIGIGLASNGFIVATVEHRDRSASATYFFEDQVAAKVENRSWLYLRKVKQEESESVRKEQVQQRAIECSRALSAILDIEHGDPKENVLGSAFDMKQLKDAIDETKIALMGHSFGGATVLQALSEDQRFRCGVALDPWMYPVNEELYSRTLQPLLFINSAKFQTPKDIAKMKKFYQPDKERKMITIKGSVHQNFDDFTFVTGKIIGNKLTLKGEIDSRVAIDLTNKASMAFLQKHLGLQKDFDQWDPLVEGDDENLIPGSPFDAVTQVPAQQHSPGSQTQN

As a reminder, the inhibition is the drop in the measured response relative to a control, in per cent. For the compound `O=C(Oc1nsnc1N1CCCCC1)N1CCOCC1`, the inhibition was 55%.

In the case of `Cc1cc(C(=O)CSc2nc(N)cc(=O)[nH]2)c(C)n1CCc1ccc(Cl)cc1`, the inhibition was 6%. With `O=C(N/C=C/c1ccco1)OCc1ccccc1`, the inhibition is -3%.

In the case of `CCCCOC(=O)Nc1nnc(CCc2ccccc2)s1`, the inhibition is 22%. For `O=C(Oc1ccc(-c2ccccc2)cc1)N1CCCCC1` the value was 79% (active); for `Cn1c(=O)oc2cc(S(=O)(=O)Nc3ccc(F)cc3)ccc21`, 24%.

`CCOCCCNC(=O)c1ccc(N2CC3CC(C2)c2cccc(=O)n2C3)c(NC(=O)Nc2cccc(OC)c2)c1` (stereo unspecified): the inhibition is 21%. In the case of `COc1cccc(CNC(=O)CCC2CCCN(Cc3cc(Cl)ccc3O)C2)c1` (stereo unspecified), the inhibition is 24%. In the case of `CCOC(=O)N1CCC(NC(=O)CC2C(=O)NCCN2Cc2ccccc2F)CC1` (stereo unspecified) it was 10%; in that of `Cc1ccc(NS(=O)(=O)c2ccc3[nH]c(=O)oc3c2)c(C)c1`, 18%. In the case of `CCOC(=O)N1CCN(C(=O)CCN2C(=O)COc3ccc(C)cc32)CC1`, the inhibition was 22%.

On to `COc1cc(OC)c(NC(=O)CCNS(=O)(=O)c2ccc3c(c2)oc(=O)n3C)cc1Cl`, for which the inhibition is 6%.

With `CCc1ccc(NC(=O)Nc2cc(C(=O)NCC3CCCO3)ccc2N2CC3CC(C2)c2cccc(=O)n2C3)cc1` (stereo unspecified), the inhibition was 8%. Turning to `CCCNC(=O)c1ccc(N2CC3CC(C2)c2cccc(=O)n2C3)c(NC(=O)Nc2ccc(CC)cc2)c1` (stereo unspecified), the inhibition was 18%. In the case of `O=C(Oc1ccc(Oc2ccccc2)cc1)N1CCC(O)CC1` it was 82% (active). Take `CCCCOC(=O)c1ccc(OC(=O)N2CCOCC2)cc1`: the inhibition was 93% (active).

As to `Cc1cc(/C=C(\C#N)C(=O)NCC2CCCO2)c(C)n1-c1ccc(Cl)cc1` (stereo unspecified), the inhibition is 9%. In the case of `COc1cccc(NC(=O)Nc2cc(C(=O)NCC3CCCO3)ccc2N2CC3CC(C2)c2cccc(=O)n2C3)c1` (stereo unspecified) it was 18%; in that of `O=C(/C=C/c1cccs1)c1cc(Br)ccc1OC(=O)N1CCOCC1`, 91% (active).

Take `Cc1ccc(-n2c(C)cc(/C=C(\C#N)C(=O)NCC3CCCO3)c2C)cc1` (stereo unspecified): the inhibition is 23%. Regarding `O=C(Oc1nsnc1N1CCOCC1)N1CCCCC1`, the inhibition is 65%. In the case of `Cc1ccc(NS(=O)(=O)c2ccc3c(c2)oc(=O)n3C)cc1F` it was 53%; in that of `O=C(Oc1ccc(-c2ccccc2)cc1)N1CCOCC1`, 98% (active). For `CCOC(=O)N1CCN(C(=O)c2cccc(S(=O)(=O)Nc3ccc(Br)cc3)c2)CC1` the value was 7%. With `CC(=O)Nc1ccc(NC(=O)CCn2c(=O)oc3ccccc32)cc1`, the inhibition is 30%.

For `CCOC(=O)NC(=O)CSc1nc(-c2ccc(C)c(C)c2)cn1-c1ccccc1`, the inhibition is 56%. For `CCn1c(NC(=O)c2cccc(Cn3cc(Cl)cn3)c2)nc2ccccc21` the value was 0%; for `Cc1cccc(C2=NN(c3ccc(Br)cc3)[C@@H](C(=O)N3CCOC3=O)[C@@H]2c2ccccc2)c1`, 18%. In the case of `Cc1cccc(NS(=O)(=O)c2ccc3[nH]c(=O)oc3c2)c1C` it was 17%; in that of `O=C(CCCSc1ccc(Cl)cc1)Nc1cc(S(=O)(=O)N2CCOCC2)ccc1O`, 75% (active). For `O=C(Oc1ccnc2cc(Cl)ccc12)N1CCOCC1` the value was 22%; for `O=C(Oc1cccc(Oc2ccccc2)c1)N1CCOCC1`, 18%. `O=C(c1ccccc1)c1ccc(OC(=O)N2CCOCC2)cc1`: the inhibition is 55%. In the case of `CCOC(=O)N1CCN(C(=O)c2ccc3c(=O)n4c(nc3c2)CCCCC4)CC1` it was 8%. In the case of `O=C(Oc1nsnc1N1CCOCC1)N1CCOCC1` it was 84% (active); in that of `COc1cccc(NC(=O)Nc2cc(C(=O)NC(C)C)ccc2N2CC3CC(C2)c2cccc(=O)n2C3)c1` (stereo unspecified), 41%.
